Tau fil binding – qHTS Assay for Tau Filament Binding. recombinant tau filaments, thioflavin S fluorescence, 15 h; filaments grown with octadecylsulfate alongside compound. Potency, µM (top dose mostly 57.1 µM), for inactives: at the highest dose activity change, negative = inhibition. actives 2% (n = 71,000). AID 596, 2007;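 also: potency is read from the fitted curve at half-maximal effect; % is scaled to controls: 0 for no effect and ±100 for the full control effect; actives lower thioflavin S fluorescence by blocking filaments or displacing dye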
Target sequence (P10636 whole entry, looked up): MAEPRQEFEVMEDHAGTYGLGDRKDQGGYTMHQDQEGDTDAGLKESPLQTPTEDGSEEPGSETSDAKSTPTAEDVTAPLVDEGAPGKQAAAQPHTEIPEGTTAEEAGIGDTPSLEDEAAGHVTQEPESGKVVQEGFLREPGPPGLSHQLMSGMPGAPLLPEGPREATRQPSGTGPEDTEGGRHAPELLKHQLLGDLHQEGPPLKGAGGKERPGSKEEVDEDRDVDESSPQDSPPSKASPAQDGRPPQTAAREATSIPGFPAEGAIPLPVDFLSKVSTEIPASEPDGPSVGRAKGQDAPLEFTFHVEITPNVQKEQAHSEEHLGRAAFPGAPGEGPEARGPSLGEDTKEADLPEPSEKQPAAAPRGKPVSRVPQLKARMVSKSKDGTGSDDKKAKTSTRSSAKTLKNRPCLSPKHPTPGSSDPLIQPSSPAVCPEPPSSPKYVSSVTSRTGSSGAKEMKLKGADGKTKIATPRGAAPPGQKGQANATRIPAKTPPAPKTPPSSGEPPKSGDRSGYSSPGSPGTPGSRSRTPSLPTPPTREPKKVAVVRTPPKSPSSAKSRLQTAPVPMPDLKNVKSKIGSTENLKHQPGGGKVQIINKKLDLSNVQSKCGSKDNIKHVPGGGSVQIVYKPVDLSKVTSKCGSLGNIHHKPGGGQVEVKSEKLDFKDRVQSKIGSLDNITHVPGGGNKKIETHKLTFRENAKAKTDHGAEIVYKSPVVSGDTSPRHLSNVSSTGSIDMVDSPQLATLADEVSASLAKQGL
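Tau 2 uM in ThS buffer dispensed; compound added; 60 uM ODS added (finals 1 uM tau, 30 uM ODS); 15 h 37 C; fluor ex450/em510.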
YjeE inh – qHTS Assay for Inhibitors of YjeE | tRNA threonylcarbamoyladenosine biosynthesis protein TsaE (Escherichia coli (strain … | purified YjeE enzyme, qHTS inhibition assay | Potency, µM | actives 0.05% (n = 71,000)
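Purified YjeE (10 uM) with BODIPY Texas Red-labeled ADP probe (2 uM); compounds pin-transferred, 15 min at room temperature. Binding inhibition read as decreased fluorescence polarization; ADP titration as control.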
p53ts 39C kill – qHTS Screen for Compounds that Selectively Target Cancer Cells with p53 Mutations: Cytotoxicity of p53ts Cells at the Nonpermissive Temperature; H1299-p53A138V viability at 39C, ATP luminescence, 24 h; Potency, µM (highest dose often 46.1 µM), inactives show top-dose activity change, negative = cell killing, hits mostly cytotoxic; actives 1.5% (n = 130,000); also: potency is read from the fitted curve at half-maximal effect; % is scaled to controls: 0 for no effect and ±100 for the full control effect; nearly all actives have a fitted effect of over 55% in size
ERK AVP inh – qHTS Assay for Inhibitors of the ERK Signaling Pathway using a Homogeneous Screening Assay; HEK293-V1b, vasopressin-stimulated pERK AlphaScreen; Potency, µM (titrated, usually from 57.5 µM), for the others: at the highest dose activity, negative = inhibition, hits mostly inhibitors; actives 0.99% (n = 72,000); also: potency is read from the fitted curve at half-maximal effect; % is scaled to controls: 0 for no effect and ±100 for the full control effect; nearly all actives have a fitted effect of over 55% in size
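Overnight-seeded V1b-HEK293 cells in 1% FBS got compound, then vasopressin (25 nM final, 5 min, 37C), then lysis buffer. AlphaScreen detection of phospho-ERK; activity normalized to basal and full-stimulation controls.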
DNA Pol III inh – qHTS Assay for Inhibitors of DNA Polymerase III Holoenzyme System; reconstituted DNA polymerase III holoenzyme replication, biochemical; Potency, µM (top dose mostly 57.1 µM), without a hit: top-dose activity change, negative = inhibition; actives 0.25% (n = 71,000); also: potency is read from the fitted curve at half-maximal effect; % is scaled to controls: 0 for no effect and ±100 for the full control effect
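Reconstituted *E. coli* holoenzyme (0.35 nM Pol III, 1 nM beta, 154 nM SSB, 2 nM primase) was preincubated with compound for 15 min at RT. Synthesis on 1.4 nM ssM13Gori ran 35 min, then was stopped with PicoGreen/EDTA and read as dsDNA fluorescence.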
p53ts 32C tox – qHTS Screen for Compounds that Selectively Target Cancer Cells with p53 Mutations: Cytotoxicity of p53ts Cells at the Permissive Temperature; actives 0.93% (n = 130,000); Potency, µM (series often up to 46.1 µM), without a hit: top-dose activity change, negative = cytotoxicity, most hits filed as cytotoxic; H1299-p53A138V at 32C, ATP luminescence viability, 24 h;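 also: potency is read from the fitted curve at half-maximal effect; 0% = DMSO and -100% = full killing by reference compound; nearly all actives have a fitted effect of over 55% in size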
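ATP-content luminescence (ATPlite) read-out after 24 h compound exposure at 32C in H1299-p53A138V cells (600/well). Tested up to 46 uM. Normalized to DMSO (0%) and 100 uM tamoxifen (100% killing); Hill-fit AC50.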
* hit, by the source's call; i = inactive; ? = inconclusive; / = no result given; [ ] = dose if it differs, or a comment. A selection: hits, their analogues and other compounds. The true share with any hit is near 3.2%. Calls follow the shape of the dose curve; as a rule, active = well fitted curve in the direction sought with a large enough effect; inconclusive = small, poorly fitted or top-dose-only effect, or another doubt; inactive = no such curve, though single readings can be large; an effect the other way counts as inactive or inconclusive.

SMILES	Tau fil binding	YjeE inh	p53ts 39C kill	ERK AVP inh	DNA Pol III inh	p53ts 32C tox
Cc1c(Cl)cccc1NC(=O)Nc1nnc(N(C)C2CCCCC2)s1	/	/	-4%	/	/	-8%
CCN(CCNC(=O)C1CCN(Cc2nc(-c3ccc(Cl)cc3)oc2C)CC1)c1ccccc1	-20%	i	?	?	4%	25µM*
O=C(Nc1nc(-c2nc3ccccc3s2)cs1)c1ccc(S(=O)(=O)N2CCOCC2)cc1	167%	i	-14%	3.2µM*	-6%	?
CCc1cccc(NC(=O)Cn2c(=O)c(C(F)(F)F)nc3ccccc32)c1	/	/	-9%	/	/	-1%
COc1ccc(S(=O)(=O)Nc2cc(Cl)ccc2OC)cc1	-3%[11.4 µM]	i	18%	-1%	0%[11.4 µM]	14%
Cc1cc(-c2ccccc2)c2c3c(cn2n1)c(=O)n(C)c(=O)n3C	13µM*	i	0%	?	1%	6%
O=C(Nc1cc(Cl)cc(Cl)c1)c1cc(S(=O)(=O)N2CCC3(CC2)OCCO3)ccc1F	/	/	?	/	/	-28%
O=C(OCC(=O)N1CCN(c2ccccc2)CC1)c1ccco1	-1%	i	-10%	-17%	2%	2%
Cc1nc(N2CCOCC2)c2c(C(=O)NCc3ccc(Cl)cc3)c(C)oc2n1	/	/	-15%	/	/	1%
c1cnc2c(c1)ccc1cccnc12	-7%[11.4 µM]	i	3.2µM*	-8%[11.5 µM]	-7%[11.4 µM]	?
CC1(C)CC(NC(=O)c2coc(=O)c(Br)c2)CC(C)(C)N1	-1%	i	53%	20µM*	0%	4%
CC1CCCO1 (stereo not given)	-17%	i	-11%	-15%	-5%	-5%[1.84 µM]
O=C(COc1ccc2c(c1)CCC2)N1CCc2ccccc21	10%	i	?	-8%	-1%	13µM*
COCCn1c(=O)c(-c2cccs2)nc2cnc(OCc3ccccc3)nc21	80%	i	-6%	-2%	-7%	-9%
Cc1cc(OCCCCCNCCO)cc(C)c1Cl	2.5µM*	i	?	40µM*	-6%[11.4 µM]	15%
CC(=O)Nc1ccc(NC(=O)c2ccc3c(c2)N(Cc2cccc(Cl)c2)C(=O)c2ccccc2S3=O)cc1 (stereo not given)	/	/	-5%	/	/	30%
C=CCn1c(N)c(C(=O)NCC2CCCO2)c2nc3ccccc3nc21 (stereo not given)	49%	i	-2%	-29%	0%	19%
Cc1nc(N2CCOCC2)c2nc(-c3ccccc3)n(CCCN3CCOCC3)c2n1	18%	i	4%	-11%	-3%	-1%
COc1ccc(OC)c(C2OCCC=CC2C)c1 (stereo not given)	/	/	9%[9.22 µM]	8%[11.5 µM]	/	-5%[9.22 µM]
CC(C)Sc1ncc(Cl)c(C(=O)Nc2c(C(=O)Nc3ccccc3)oc3ccccc23)n1	/	/	-15%	/	/	17%
CCN1C(C(=O)c2ccccc2)=C(OC(=O)c2ccccc2OC)c2ccccc2S1(=O)=O	/	/	10µM*	/	/	?
CCN1CCN(c2csc3ccc(C)cc3c2=O)CC1	/	/	?	/	/	-23%
CCCCSc1nc2sc3c(c2c(=O)n1-c1ccccc1C)CC(C)(C)OC3	/	/	11%	/	/	5%
O=C(c1ccc(CS(=O)c2ccccc2Cl)o1)N1CCN(c2ccccc2F)CC1 (stereo not given)	/	/	-22%	/	/	-4%
Cc1ccc(OCc2nnc(SCC(=O)c3ccccc3)n2Cc2ccco2)cc1	49%	i	9%	-30%	-4%	-6%
SMILES	Tau fil binding	YjeE inh	p53ts 39C kill	ERK AVP inh	DNA Pol III inh	p53ts 32C tox
Cc1ccc(NC(=O)c2cc(C)n(-c3ccccc3)c2C)cc1	/	/	7.1µM*	/	/	/
CCCCN(C)CCCNC(=O)c1cc(-c2ccc(Br)s2)nc2ccccc12	/	/	13µM*	/	/	-11%
CCN1CCN(c2ncnc3c2cnn3-c2cccc(C)c2)CC1	/	/	-19%	/	/	-12%
O=C(CSc1nc(-c2ccccc2)cs1)NC(=O)NCc1ccco1	13%	i	-18%	25µM*	4%	0%
O=S(=O)(O)c1ccc(N=Nc2ccccc2)cc1	3%[11.4 µM]	i	9%[9.22 µM]	10%[11.5 µM]	-6%[11.4 µM]	2%[9.22 µM]
CCCCNc1nc(C)nc2c1nc(-c1ccccc1)n2CCN1CCCCC1	59%	i	-26%	-28%	-6%	-18%
CCOC(=O)c1ccc(NC(=O)CC2SCCNC2=O)cc1 (stereo not given)	-5%	i	13µM*	-3%	-1%	13µM*
Clc1ccc(-c2nnn3c2nc(NCc2ccc4c(c2)OCO4)c2ccccc23)cc1	/	/	-21%	/	/	9%
O=C(Nc1ccc2c(c1)OCO2)c1ccc(Br)c(S(=O)(=O)N2CCCC2)c1	-10%	i	-20%	?	7%	-5%
N#Cc1sc2nc(-c3ccccc3)cc(-c3ccco3)c2c1N	2.5µM*	i	0%	-24%	-2%	-6%
COc1ccc(CNC(=O)c2ccc(CS(=O)Cc3ccccc3Cl)o2)cc1 (stereo not given)	/	/	-5%	/	/	3%
COc1cc2c3cc1Oc1c(OC)c(OC)cc4c1[C@@H](Cc1ccc(O)c(c1)Oc1ccc(cc1)C[C@@H]3N(C)CC2)N(C)CC4	?	i	-30%	-12%	-6%	-5%
CCc1cccc(NC(=O)C2CCCN2S(=O)(=O)c2ccc3nc(-c4ccccc4)[nH]c3c2)c1 (stereo not given)	/	/	-13%	/	/	17%
CCCCC(CC)Cn1c2nc3ccccc3nc2c2c(=N)oc(C)nc21 (stereo not given)	2.5µM*	i	11%	24%	-4%	13%
CCn1c(=O)n(CC)c2cc(N3CCCC3)c(NC(=O)Nc3cc(C)cc(C)c3)cc21	/	/	13µM*	/	/	?
Cc1ccc(C)c(NC(=O)c2nc(S(=O)(=O)Cc3ccc(F)cc3)ncc2Cl)c1	/	/	4µM*	/	/	?
Cc1ccc(C)c(Cn2nnc(C(=O)NCc3ccc(Cl)cc3Cl)c2N)c1	/	/	13µM*	/	/	-11%
CN(C)C1CCN(C(=O)c2ccc(-n3c(=O)c(=O)[nH]c4ccccc43)cc2)C1 (stereo not given)	/	/	5%	/	/	4%
CCOC(=O)c1ccc(NC(=O)CCc2nc(-c3ccccc3Cl)no2)cc1	32%	i	35%	?	-1%	68%
COc1cccc(Nc2nc(-c3sc(N)nc3C)cs2)c1	13µM*	i	-6%	?	-7%	11%
O=C(Nc1ccc(Br)cc1)c1ccc(F)c(S(=O)(=O)NC2CCCCCC2)c1	/	/	13µM*	/	/	?
COc1ccc(NC(=O)Cc2cccs2)c(OC)c1	3.2µM*	i	9%	-3%	-5%[11.4 µM]	5%

Screens from PubChem BioAssay.
